From PubChem BioAssay
CHX counter-1 = counter-screen for Shiga toxin inhibitors: cycloheximide protein synthesis inhibition; cell reporter, cycloheximide protein synthesis inhibition counterscreen; 12% of 300,000 active; max response, %; in the data active = max response mostly above about 13%, no sharp cut-off; inactive = mostly below about 14%; also: read at 38.3 µM for the half of the compounds with a filed dose; 0% is about no effect
Pf growth 48h = P. falciparum growth inhibition at 48 hours (one generation); Potency, µM (doses to about 28.7 µM), for inactives: at the highest dose activity change, negative = inhibition, usual class: inhibitors; 5.9% of 310,000 active; P. falciparum luciferase growth in erythrocytes, 48 h; also: potency is read from the fitted curve at half-maximal effect; % is scaled to controls: 0 for no effect and ±100 for the full control effect
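Erythrocytes infected with P. falciparum carrying an integrated firefly luciferase reporter (2% hematocrit, 0.1% parasitemia final) were exposed to compounds in RPMI 1640 with 0.5% Albumax at 37 C, 5% CO2. Growth inhibition was scored as reduced luminescence.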
AMA1-RON2 inh = disrupts binding of P. falciparum AMA1 to RON2; AlphaScreen AMA1-biotinylated RON2 peptide binding; Potency, µM (top dose mostly 58.2 µM), inactives show at the top dose activity change, negative = inhibition, most hits filed as inhibitors; 0.2% of 360,000 active;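 also: potency is read from the fitted curve at half-maximal effect; 0% = vehicle wells and -100% = peptide control; nearly all actives have a fitted effect of over 45% in size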
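AMA1 (3D7) with his tag at 25 nM final met compounds first, then biotinylated RON2 peptide at 25 nM; detection used donor plus acceptor beads, 10 µg/mL apiece, read by AlphaScreen after 30 min at room temperature.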
Shiga inhibitor = blocks Shiga toxin action in Vero cells; Vero cells, Shiga toxin protein synthesis inhibition reporter; inhibition, % at 38.7 µM; 9.2% of 290,000 active; AID 2315; in the data active = inhibition mostly above about 28%, no sharp cut-off; inactive = mostly below about 43%; also: 0% is about no effect
SARS PLpro yeast = blocks SARS-CoV papain-like protease in a yeast assay | S. cerevisiae expressing SARS-CoV PLpro, growth rescue | Potency, µM (doses to about 32.9 µM), for inactives: at the highest dose activity, positive = growth rescue, usual class: activators | 0.19% of 330,000 active; calls by dose curve; also: potency is read from the fitted curve at half-maximal effect; 0% is about no effect; nearly all actives have a fitted effect of over 55% in size
Pf growth 96h = P. falciparum growth inhibition at 96 hour, primary screen for plastid delayed-death inhibitors; P. falciparum luciferase reporter growth, 96 h; Potency, µM (highest dose often 28.7 µM), for inactives: at the highest dose activity change, negative = inhibition, usual class: inhibitors; 6.9% of 320,000 active; also: potency is read from the fitted curve at half-maximal effect; % is scaled to controls: 0 for no effect and ±100 for the full control effect
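96 h incubation, 37 C, 5% CO2, of luciferase-reporter P. falciparum-infected RBCs (2% hematocrit, 0.05% parasitemia final) with test compounds; endpoint luminescence.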
CHX counter-2 = protein synthesis counter-screen activity for Shiga toxin hits. shares compounds with Shiga inhibitor. Cycloheximide counterscreen, protein synthesis reporter, Shiga toxin assay. Potency, µM (doses to about 38.3 µM), for the others: at the top dose activity (activation), actives largely listed as activators. 3% of 510 active; calls by dose curve; also: potency is read from the fitted curve at half-maximal effect; 0% is about no effect
Active calls of the source: *; ? = inconclusive; . = no result shown; + = active, no number; ! = not confirmed by another sample; [ ] = dose if it differs, or a comment. In the library only some 19% were active in any assay of this set; here they are far more common. Unless noted, calls follow the shape of the dose curve; as a rule, active = well fitted curve in the direction sought with a large enough effect; inconclusive = small, poorly fitted or top-dose-only effect, or another doubt; inactive = no such curve, though single readings can be large; an effect the other way counts as inactive or inconclusive.

SMILES	CHX counter-1	Pf growth 48h	AMA1-RON2 inh	Shiga inhibitor	SARS PLpro yeast	Pf growth 96h	CHX counter-2
CNC(=O)CSc1nnc(-c2cc(C)cc(C)c2)o1	1	14%	-9%	27*	-3%	12%	1%
O=c1cc(CSc2nnc(Nc3ccccc3)s2)nc2sccn12	-1	?	-1%	-32	-2%	.	.
COc1ccccc1N(CCC#N)C(=O)CSc1nc(-c2ccccc2)cn1N	-2	?	-2%	75*	4%	?	0%
CCOC(=O)c1ccc(NC(=O)Nc2ccn(C)n2)cc1	13	-9%	13%	47*	-2%	-4%	?
O=C(NCc1ccccc1Cl)c1cnc2ccccc2n1	-1	-10%	-14%	46*	-10%	12%	7%
Cc1ccccc1NC(=S)NC12CN3CN(CN(C3)C1)C2	-2	11%	1%	7	2%	96%	.
CC(=O)c1c(C)[nH]c(C(=O)NCc2ccc(Cl)cc2)c1C	.	.	0%	.	.	.	.
Cc1ccc(NC(=S)c2nc3ccccc3s2)cc1	20	101%	10µM*	73*	-3%	87%	0.71µM*
COC(=O)c1sc(NC(=O)COc2cccc(C)c2)nc1C	-2	26%	0%	28*	-6%	63%	1%
COc1ccc(NC(=O)c2ccccc2NC(=O)CSc2ccc(C)cc2)cc1	6	31%	-7%	8	0%	38%	.
COc1ccc(-n2nnnc2-c2cnc3cc4c(cc3c2C)OCO4)cc1	-3	-6%	0%	-27	2%	-39%	.
Cc1ccc(Cl)cc1NC(=O)COC(=O)c1ccc(COc2ccc3c(C)cc(=O)oc3c2)cc1	-1	21%	.	39*	-14%	-1%	2%
CCOc1ccccc1OC(=O)CN1C(=O)c2ccccc2C1=O	-2	7%	2%	.	1%	-22%	.
CC(=O)Nc1ccc2nc(-c3cccnc3)[nH]c2c1	10	80%	3%	19	10%	32%	.
COc1ccc(C2/C=C\CNCC(=O)N2Cc2ccc(F)cc2)cc1 (stereo not drawn)	-6	?	-3%	-6	1%	25%	.
Cc1nc(N2CCN(C(=O)c3ccco3)CC2)nc2c1C(=O)CCC2	15	94%	-3%	36*	-1%	?	?
COc1cc(CNc2ccc(S(N)(=O)=O)cc2)ccc1OCC(=O)NC1CCCCC1	-2	-24%	4%	-9	-1%	1%	.
CCOC(=O)C1(CCCc2ccccc2)CCN(C(=O)CCn2cncn2)CC1	8	9%	10%	39*	0%	77%	3%
CCC(=O)c1ccc(OCC(=O)NC2(C#N)CCCCC2)cc1	-3	20%	-4%	-10	3%	-27%	.
COc1ccccc1CNC(=O)Cn1cc([N+](=O)[O-])ccc1=O	-3	28%	5%	50*	-8%	28%	-2%
CCCC[n+]1ccc(-c2nc3ccc([N+](=O)[O-])cc3[nH]2)cc1	7	?	9%	6	27%	?	.
CC(C)c1ccccc1NC(=O)c1ccco1	2	-10%	4%	58*	2%	6%	?
COc1ccc(CNCC(=O)Nc2sccc2C#N)cc1	13	13%	16%	52*	-1%	11%	2%
CCOC(=O)c1ccc(NC(=O)Nc2cccc(C)n2)cc1	-5	-5%	-12%	1	0%	-11%	.
O=C1C(Cl)=C(Nc2ccccc2)C(=O)c2ccccc21	9	23%	-4%	69*	-18%	8%	?
SMILES	CHX counter-1	Pf growth 48h	AMA1-RON2 inh	Shiga inhibitor	SARS PLpro yeast	Pf growth 96h	CHX counter-2
O=C(c1ccco1)N1CCN(c2nc(C3CC3)nc3c2nnn3Cc2ccccc2Cl)CC1	6	6.6µM*	-25%	+	-3%	-6%	1%
Cn1nccc1C(=O)Nc1sc2c(c1C#N)CCCC2	16	25%	2%	16*	-4%	24%	?
CCOC(=O)N1CCN(S(=O)(=O)c2ccc(C(=O)Nc3sc4c(c3C(=O)OC)CCN(C)C4)cc2)CC1	-7	-20%	-2%	-23	-3%	?	.
COCCCNC(=O)NC(=O)c1ccccc1	5	33%	-18%	18*	22%	38%	2%
O=C(COc1ccccc1)Nc1cccc(-c2nn[nH]n2)c1	2	-5%	-5%	-9	1%	-3%	.
COc1ccccc1NC(=O)Cn1cc(C(=O)c2ccco2)c2ccccc21	5	?	5%	60*	-2%	8%	2%
O=C(c1ccc2c(=O)n(Cc3ccccc3Cl)c(=S)[nH]c2c1)N1CCCC1	0	?	15%	-8	0%	-7%	.
C/C(=N\NC(=S)NCCc1ccccc1)c1ccc(C)cc1	11	-18%	21%	-2	-22%	-10%	.
CCCn1c(SCC(=O)NC2CCCC2)nnc1C(C)C	-2	8%	-6%	-3	2%	7%	.
O=C(CN1C(=O)c2ccccc2S1(=O)=O)Nc1cc(S(=O)(=O)N2CCCCC2)ccc1Cl	.	-12%	0%	.	2%	?	.
O=C(NCCC1=CCCCC1)C1CCN(S(=O)(=O)c2cccc3cccnc23)CC1	9	-14%	-1%	+	1%	?	3%
COc1cc(C=O)c(Br)cc1OCC(=O)NCCc1ccccc1	-8	-11%[5.75 µM]	0%	-2	-2%	28%	.
COc1cc(O)c2c(c1)oc(=O)c1c3cc(O)c(O)cc3oc21	21*!	.	.	33*	.	.	8%
CC(C)NC(=O)c1ccc(OC2CSC2)cc1	-3	17%	10%	29*	-6%	34%	?
CO[C@H]1CN(C)C(=O)c2ccc(NC(=O)C3CCC3)cc2OC[C@H](C)N(Cc2ccc(F)cc2)C[C@@H]1C	.	.	-8%	.	.	.	.
O=C(NCCCO)/C(=C\c1ccco1)NC(=O)c1ccco1	1	16%	4%	38*	-6%	?	-1%
c1ccc(Oc2cnc3ccccc3n2)cc1	21	10%	-10%	35	2%	3%	.
COc1ccccc1-n1cnnc1SCC(=O)Nc1ccccc1	1	24%	4%	62*	4%	48%	6%
CCn1ccnc1CN(C)Cc1cn(-c2cc(C)ccc2C)nc1-c1ccccc1	-1	?	6%	12	-1%	21%	.
CCCCc1ccc(NS(=O)(=O)N(C)C)cc1	2	24%	39%	72*	-21%	10µM*	3%
O=C(COc1ccccc1C(=O)NCc1ccccn1)Nc1ccc(Br)cc1	10	-3%	-4%	59	-1%	-6%	.
